# Compound activity as filed in PubChem BioAssay.
# Glioma ERSR ind = inducers of ER stress response in human glioma cells. 0.02% of 420,000 active. U87-MG GRP78 promoter luciferase reporter, 16 h. Potency, µM, actives largely listed as activators; active = well fitted activation curve with a large enough effect; inconclusive = small, poorly fitted or top-dose-only effect; inactive = no such curve, though single readings can be large or run the other way; note: series mostly up to about 76 µM; nearly all actives have a fitted effect of over 35% in size
#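 Stably transfected U87-MG glioma cells carrying a GRP78-based luciferase sensor; 16 h compound incubation. Luminescence end-point read 10 min after Bright-Glo addition at room temperature.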
# TRHR ag = activates the human TRH receptor; TRHR cells, calcium flux fluo-8, FDSS agonist mode; 0.18% of 360,000 active; activation, % at 2 µM; P34981
#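 TRHR-expressing cells, plated overnight in medium with 10% serum, were loaded with fluo-8 calcium dye at room temperature. After a 10 s baseline, library compound was pin-added and calcium release was recorded kinetically (ex 480/em 530) as agonist response.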
# D1 ag = agonists of human D1 dopamine receptor | HEK293 T-REx D1 cells, calcium flux, agonist mode | activation, % at 2 µM | 1% of 360,000 active
# Target sequence (P21728 whole entry, looked up): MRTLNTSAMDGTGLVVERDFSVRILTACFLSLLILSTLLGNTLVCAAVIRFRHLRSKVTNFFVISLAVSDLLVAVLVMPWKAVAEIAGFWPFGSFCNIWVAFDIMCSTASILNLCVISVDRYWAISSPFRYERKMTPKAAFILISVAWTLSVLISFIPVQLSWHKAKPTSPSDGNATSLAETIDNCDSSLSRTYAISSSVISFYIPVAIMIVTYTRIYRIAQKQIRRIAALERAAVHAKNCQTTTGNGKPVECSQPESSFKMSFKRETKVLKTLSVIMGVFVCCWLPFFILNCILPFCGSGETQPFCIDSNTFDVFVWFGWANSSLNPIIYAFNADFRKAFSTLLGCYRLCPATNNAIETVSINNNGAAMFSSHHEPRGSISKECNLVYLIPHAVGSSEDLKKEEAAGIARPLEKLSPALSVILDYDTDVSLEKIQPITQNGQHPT
#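 Tetracycline-induced HEK293 TREx D1 cells, force-coupled to calcium signalling, were dye-loaded with a no-wash calcium kit. Compound was pin-added after a 10 s baseline. Fluorescence was read kinetically at 1 cycle/s for 180 s, with calcium rises flagged as agonism.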
# D1 antagonist = blocks dopamine activation of the human D1 receptor; 3.2% of 360,000 active; activity change, negative = inhibition, % at 10 µM; HEK293 TREx D1 cells, calcium flux, dopamine EC80; hits give low values; P21728; AID 504652; in the data active = activity change below about -30%
#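 Calcium flux readout: force-coupled, inducible Hek293 Trex D1 line, cells induced overnight at 30 C with tetracycline, dye-loaded 30–90 min at RT. Antagonism scored against EC80 dopamine challenge given 180 s after compound.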
# TRHR enhancer = allosteric enhancers of human TRH receptor | P34981 | 0.66% of 360,000 active | enhancement, % at 2 µM | TRHR cells, fluo-8 calcium fluorescence, EC20 TRH enhancement | AID 493056; in the data active = enhancement above about 30%
#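 Enhancer read-out: after compound pinning and an initial kinetic agonist-mode read, an EC20 of TRH (10 nM final) was injected and fluo-8 calcium signal (Ex 480/Em 530) followed at 1 s/cycle for 100 cycles in TRHR-expressing cells.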
# D1 PAM = potentiators of human D1 dopamine receptor; P21728; HEK293 TREx D1 cells, calcium flux, dopamine EC20 potentiation; potentiation, % at 10 µM; 0.036% of 360,000 active; AID 504651; in the data active = potentiation above about 30%
# Numbers stand for hits; . = inactive; ? = inconclusive; / = no result given. Shown are actives, neighbours in structure and some others; about 4% of the full set was active somewhere. Cut-off read from the data, not from the text of the source, unless noted: active = activation above about 30%; inactive = the rest.
SMILES,Glioma ERSR ind,TRHR ag,D1 ag,D1 antagonist,TRHR enhancer,D1 PAM
CC(=O)c1ccc(OCc2cc(C(=O)N(C)Cc3ccccn3)no2)cc1,.,.,.,-73,.,.
COC(=O)c1ccc(NC(=O)CN2CCN(S(=O)(=O)c3cc(Cl)ccc3OC)CC2)cc1,.,.,38,.,.,.
COc1ccc(NC(=O)CSc2nnc3n2CCCCC3)cc1OC,.,/,/,/,/,/
O=c1[nH]c2ccccc2nc1/C=C(\O)c1cccs1,.,115,279,.,.,.
CC1CCCC(NC(=O)c2ccc3c(c2)NC(=O)CS3)C1C (configuration not stated),.,.,.,.,.,.
CCOc1ccc(C(=O)N2CCc3ccccc32)cc1,.,.,.,.,.,.
Cc1cc(C)cc(OCc2nc(-c3cccnc3)no2)c1,.,.,.,-30.4,.,.
CC(=O)Nc1ccc(NC(=O)C(C)N(C)CC(=O)Nc2ccccc2Br)cc1 (configuration not stated),.,.,.,.,.,.
O=C(NCCCN1CCN(c2ccccc2F)CC1)c1sc2ncccc2c1-n1cccc1,.,.,.,-38.2,.,.
COc1cc([C@@H]2C[C@H]3CN(c4ccccc4)C(=O)[C@]34CCCN24)cc(OC)c1OC,.,.,.,-40.8,.,.
CN(Cc1ccccc1)/[N+]([O-])=N/Oc1ccc([N+](=O)[O-])cc1[N+](=O)[O-],.,/,/,/,/,/
CC(=O)O[C@]1(C(=O)CO)[C@@H](C)C[C@H]2[C@@H]3CCC4=CC(=O)C=C[C@]4(C)[C@@]3(F)[C@@H](O)C[C@]21C,.,/,/,/,/,/
COc1ccccc1CNC(=O)C1CCN(S(=O)(=O)N2CCCCC2)CC1,.,.,.,.,.,.
CC(=O)Nc1ccc(OS(=O)(=O)c2ccc(C(C)(C)C)cc2)cc1,/,.,.,-55.9,.,.
Nc1ccc2cccnc2c1,.,/,/,/,/,/
Cc1ccc(C(=O)Nc2ccc(N3CCN(C(=O)c4ccco4)CC3)cc2)cc1,.,.,.,.,.,.
COc1cccc(C(c2nnnn2CC2CCCO2)N2CCN(C(=O)c3ccco3)CC2)c1OC (configuration not stated),.,.,.,-38,.,.
Cc1cc(C)c2c(CC(=O)Nc3c(C(=O)c4ccc(F)cc4)oc4ccccc34)coc2c1,.,.,.,.,.,.
CC1(c2ccc(OC(F)F)cc2)NC(=O)N(CC(=O)NC2CCCCC2)C1=O (configuration not stated),.,.,.,.,.,.
COc1ccc(CCN(C)C(=O)Cc2ccc(-c3ccccc3)cc2)cc1OC,.,.,.,-31,.,.
Cc1ccc(C)c(OCCC(=O)OCC(=O)NC2CCCC2)c1,.,.,.,.,.,.
Cc1c(C(=O)N(C)Cc2cscn2)sc2ncnc(NC[C@H]3CCc4ccccc4O3)c12,.,/,/,/,/,/
O=C1CCN(CCc2ccccc2)CCN1CCSc1ccc(Br)cc1,.,.,.,.,.,.
CCOc1ccc(S(=O)(=O)Nc2nc3ccccc3nc2-n2ccc(=NC(=O)c3cccs3)cc2)cc1,.,.,72,-33,.,.
CC(C)(C)C(=O)N1CCN(c2ccnc3cc(Cl)ccc23)CC1,.,.,.,.,.,.
SMILES,Glioma ERSR ind,TRHR ag,D1 ag,D1 antagonist,TRHR enhancer,D1 PAM
C=CCN1CC[C@@H](O)C(=C)S1(=O)=O,.,/,/,/,/,/
CCOc1cc(C(=O)NCc2nc(-c3cccc(C)c3)no2)cc(OCC)c1OCC,.,.,.,-30.7,.,.
CC(=O)c1ccc(NC(=O)c2cc(-c3ccc4c(c3)OCO4)on2)cc1,.,.,.,.,.,.
c1nc2sc3c(c2c2nnnn12)CCCC3,.,.,.,.,.,.
COC(=O)CSC1=C(C#N)C(c2cccc(OC)c2)CC(=O)N1 (configuration not stated),.,.,.,-42,.,/
COc1ccc2c(=O)c(Oc3ccc(C(=O)O)cc3)c(C(F)(F)F)oc2c1,.,.,.,-30,.,.
Cc1cc(N)c(NC2=CC(=O)CC(C)(C)C2)cc1C,.,.,31.4,.,.,.
Cc1cc(OCc2cc(C(=O)N(C)Cc3ccccn3)no2)cc(C)c1Cl,.,.,.,.,.,.
O=C(O)CCc1nn2cc(-c3ccccc3)nc2[nH]c1=O,.,.,.,-79,.,.
CC1CCN(S(=O)(=O)c2ccc3c(c2)CC(C)N3C(=O)C2CCC2)CC1 (configuration not stated),.,.,.,-34,.,.
Cc1c(C(=O)NCCc2cccnc2)cnn1-c1ncc2c(n1)-c1ccccc1CC2,.,/,/,/,/,/
Cc1nc(Nc2ccc(S(N)(=O)=O)cc2)sc1C(=O)Nc1ccccc1,.,.,.,-55,.,.
O=C(c1ccco1)N1CCc2[nH]nc(-c3ccc(Cl)cc3)c2C1,.,.,.,-30,.,.
CCOC(=O)c1ccc(N2C(=O)c3n[nH]c(-c4ccco4)c3C2c2cccc(F)c2)cc1 (configuration not stated),.,.,.,.,34,.
COCCNC(=S)N(CCc1c(C)[nH]c2ccc(Cl)cc12)Cc1cccnc1,.,.,.,.,.,.
CCc1ccc(-n2c(=O)c3cccnc3n2CC(=O)NCc2ccc(F)cc2)cc1,.,.,.,-36,.,.
Cc1ccc(S(=O)(=O)N(C)CCCC(=O)Nc2ccc(F)cc2)cc1,.,.,.,.,.,.
CC(C)Cn1c(=O)c2sccc2n2c(CCCC(=O)NC3CCCCC3)nnc12,.,.,.,.,.,.
Cc1ccc(Cl)cc1NC(=O)N1CCN(C)c2ncccc21,.,.,.,.,.,.
Cc1cc(/C=C2\C=Cc3ccccc32)cc(C)c1[N+](=O)[O-],.,/,/,/,/,/
O=C(CN1CCN(C(=O)c2cccc(S(=O)(=O)N3CCCC3)c2)CC1)Nc1cccc(F)c1,.,.,.,-33,.,.
O=C(CCc1ccccc1)Nc1cc2c(cc1Cl)OCCO2,.,.,.,-30,.,.
CSc1ncccc1C(=O)N1CCN(S(=O)(=O)c2ccccc2)CC1,.,.,.,.,.,/
